# Sampled rows, rich in hits. Any-hit rate of the full collection: about 3.8%.
# TGFb inhibitor: qHTS for Inhibitors of TGF-b; HepG2 CAGA-GFP TGF-b/SMAD3 reporter, GFP fluorescence, 18 h; TGF-beta stimulated, 500 pg/mL final; Potency, µM (titrated, usually from 46.1 µM), inactives show at the highest dose activity, negative = inhibition, hits mostly inhibitors; hit rate 1.2% among 410,000; AID 588855, 2011; further: on the % scale 0 is the no-effect control and ±100 the full control effect; nearly all actives have a fitted effect of over 65% in size
#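 TGF-beta reporter screen: HEPG2 CAGA-GFP, 1% FBS, 500 pg/mL TGF-beta final, 18 h; per-cell GFP summed per well; curves fitted and categorized by class.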
# HepG2 tox: qHTS for Inhibitors of TGF-b: Cytotox Counterscreen; HepG2 CAGA-GFP viability, ATP luminescence, 18 h; AID 588856, 2011; Potency, µM (doses to about 46.1 µM), inactives show top-dose activity change, negative = cytotoxicity, actives largely listed as cytotoxic; hit rate 0.76% among 410,000
#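 HepG2 CAGA-GFP cells (1000/well, DMEM with 1% FBS) received compound, then TGF-beta at 500 pg/mL final, and were incubated 18 hours at 37 degrees C. Viability was read by CellTiter-Glo luminescence. Media-only wells were set as complete cell-killing and DMSO as no toxicity.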
# A549 tox: Nrf2 qHTS screen for inhibitors: counterscreen for cytotoxicity; A549 ARE-Fluc cells, CellTiter-Fluor viability, 18-24 h; Potency, µM (top dose mostly 46 µM), inactives show at the top dose activity change, negative = cytotoxicity, most hits filed as inhibitors; hit rate 0.16% among 390,000; further: on the % scale 0 is the no-effect control and ±100 the full control effect
#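 A549 ARE_Fluc cells in 5% FBS OPTI-MEM were exposed to compounds in concentration-response for 18-24 h at 37 deg C. Viability was read by CellTiter-Fluor fluorescence (Ex 405/Em 525) after 30 min, before the luciferase read.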
# Nrf2 block: Nrf2 qHTS screen for inhibitors | Potency, µM (doses to about 46 µM), for inactives: at the highest dose activity change, negative = inhibition, hits mostly inhibitors | hit rate 2.1% among 360,000 | A549 ARE-Fluc reporter, luciferase luminescence, 18-24 h; further: on the % scale 0 is the no-effect control and ±100 the full control effect; nearly all actives have a fitted effect of over 60% in size
#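 Nrf2 activity is the BugLite luminescence, read 15 min after reagent at room temperature, following CellTiter-Fluor cytotoxicity readout (30 min, 37C). Compound titrations were applied for 18-24 h to 5000 A549 ARE_Fluc cells/well in 5% FBS OPTI-MEM.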
# ATXN2 expr inh: Primary qHTS for Inhibitors of ATXN expression; hit rate 0.72% among 360,000; HEK-293 ATXN2-luciferase reporter, luminescence, 24 h; Potency, µM (top dose mostly 57 µM), without a hit: at the top dose activity change, negative = inhibition, actives largely listed as inhibitors; further: on the % scale 0 is the no-effect control and ±100 the full control effect; nearly all actives have a fitted effect of over 55% in size
#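 qHTS (up to 57 uM final) was run with 24 h compound exposure of reporter cells at 37 °C. Each well was multiplexed: SteadyGlo luminescence measured ATXN2-luciferase expression after a fluorogenic Gly-Phe-AFC viability readout (25 uM final).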
# S2 tox: Viability Counterscreen for Primary qHTS for Inhibitors of ATXN expression. S2 cells (HEK-293 line with an ATXN2-luciferase reporter) viability, CellTiter-Fluor protease fluorescence, 24 h. Potency, µM (titrated, usually from 56.7 µM), most hits filed as cytotoxic. hit rate 0.49% among 400,000. AID 651635, 2014; further: nearly all actives have a fitted effect of over 40% in size
# Active calls of the source: *; i = inactive; ? = inconclusive; nt = no result given; ! = not confirmed by another sample; [ ] = another dose, or the depositor's remark. The call rests on the fitted dose curve; in most records, active means well fitted curve in the direction sought with a large enough effect; inconclusive means small, poorly fitted or top-dose-only effect, or another doubt; inactive means no such curve, though single readings can be large; an effect the other way counts as inactive or inconclusive. Potency means the concentration at half of the fitted maximal effect.
SMILES,TGFb inhibitor,HepG2 tox,A549 tox,Nrf2 block,ATXN2 expr inh,S2 tox
CC1=NN(c2ccccc2)C(=O)C1C(=O)c1ccc(Cl)cc1 (stereo unspecified),-20%,-19%,?,18µM*,?,?
CCN(CC)CCn1c2c(c(SCC(=O)Nc3ccccc3Cl)nc1=O)CCC2,-6%,-17%,2%,10%,7%,i
COc1cccc(C(=O)N2CCCC(Nc3ccc(C)c(C)c3)C2)c1 (stereo unspecified),6%,-5%,-1%,-12%,4%,i
CCCN1CCCc2cc(CN(CCCN3CCOCC3)C(=O)Nc3ccc(OCC)cc3)ccc21,-26%,-6%,?,nt,-1%,?
O=C(c1ccccc1)c1ccc2ccccc2c1,-3%,0%,5%,?,41%,i
N#CNC(=Nc1cccc(F)c1)SCc1cccc(F)c1,10µM*,-40%,-9%,23µM*,-6%,i
N=c1n(CCN2CCCCC2)c2ccccc2n1CC(O)c1ccc(Cl)c(Cl)c1 (stereo unspecified),?,11µM*,?,13%,25µM*,?
COc1ccc2nc(NC(=O)C3=NN(c4ccccc4)C(=O)CC3)sc2c1,0%,-6%,2%,?,13%,i
Cc1ccc(OCCSc2nc3ccccc3n2CC(=O)N2CCCCC2)c(C)c1,?,-2%,-1%,?,?,nt
COc1ccc(CN=C(N)N=C(N)N)cc1Cl,0%,0%,-19%,16µM*,-23%,i
COc1cc(CNc2ccc3[nH]c(=O)[nH]c3c2)ccc1OCc1ccc(Cl)cc1,11µM*,-54%,-8%,-12%,4%,?
CN1CCN(Cc2nc3ccccc3c(=O)n2Cc2nc(-c3ccc4ccccc4c3)cs2)CC1,?,16µM*!,?,?,?,nt
O=C(COc1cccc(Cl)c1)NCC(c1cccs1)N1CCOCC1 (stereo unspecified),-24%,-23%,-1%,?,5%,i
COc1ccc(N2CC(C(=O)N[C@@H](C)C(=O)NCCc3ccccc3)CC2=O)cc1 (stereo partly specified),-1%,7%,-1%,14%,8%,i
COCc1ccc(C(=O)Nc2cccc(S(=O)(=O)N(C)c3ccccc3)c2)cc1,1%,-4%,-10%,18µM*,-5%,?
CCOC(=O)c1ccc(NC(=O)CCc2c(C)nc3cc(-c4ccc(OC)cc4OC)nn3c2C)cc1,0%,2%,-3%,5%,5%,i
COc1ccccc1N(C)S(=O)(=O)c1ccc(C)c(C(=O)Nc2nccs2)c1,?,2%,-7%,-8%,-2%,i
CC(C)(C)c1ccc(C(=O)NCCOc2ccccc2F)cc1,15%,-4%,0%,?,13µM*,i
Cn1c(=O)c2c(nc(NCc3ccccc3)n2Cc2ccccc2)n(C)c1=O,-56%,-19%,-1%,?,?,?
CCc1cccc(-n2c(C)nc3c(cnn3-c3ccc(C)c(C)c3)c2=O)c1,?,-35%,14%,?,-16%,i
COc1ccc(S(=O)(=O)N(C)C[C@H]2Oc3ccc(NC(=O)Nc4ccc(C(F)(F)F)cc4)cc3C(=O)N([C@H](C)CO)C[C@@H]2C)cc1,?,-22%,?,23µM*,?,?
O=C(CNC(=O)c1cccc2ccccc12)OC(C(=O)Nc1cc(C(F)(F)F)ccc1Cl)c1ccccc1 (stereo unspecified),nt,nt,7%,12%,nt,nt
COc1ccc(S(=O)(=O)NCc2ccncc2)cc1NC(=O)c1ccccc1,0%,-19%,-7%,6.5µM*,-20%,?
CCCCSc1ncnc2c1c(-c1ccccc1)cn2-c1cccc(F)c1,1%,-25%,19%,14%[9.27 µM],1%,i
CCC(c1nnnn1C1CCCCC1)N(Cc1ccco1)Cc1cc2ccc(OC)cc2[nH]c1=O (stereo unspecified),?,6%,?,23µM*,?,?
SMILES,TGFb inhibitor,HepG2 tox,A549 tox,Nrf2 block,ATXN2 expr inh,S2 tox
CCOC(=O)c1sc(NC(=O)c2cc3n(n2)C(C(F)(F)F)CC(c2ccccc2)N3)c(C(=O)OCC)c1C (stereo unspecified),11%,-36%,13%,-7%,8%,i
O=c1c(Cc2ccccc2)c(O)c2cccc3c4c(n1c23)CCCC4,14µM*,-34%,0%,-1%,-6%,?
COc1ccc(NC(=O)/C(Cl)=C(/Cl)S(=O)Cc2ccccc2)cn1 (stereo unspecified),4µM*,7.1µM*,21µM*,-117%,2.8µM*,4.5µM*
Cc1c(N/N=C(\C#N)C(=O)c2ccc(Cl)cc2)c(=O)n(-c2ccccc2)n1C,?,3%,?,?,7.9µM*,?
Cc1ccc(C)c(NS(=O)(=O)c2ccc3oc(=O)ccc3c2)c1,-9%,6%,-9%,-23%,nt,i
CCOC(=O)c1c(NC(=O)CC)sc(C(=O)N2CCCCC2)c1C,-11%,-21%,-5%,-13%,-11%,i
COc1ccc(CNC(=O)c2cnn(-c3ccc(OC)cc3)c2C2CCN(C(=O)OC(C)(C)C)CC2)cc1,11µM*,-7%,-10%,?,nt,nt
COC1=CC(=O)c2ccccc2C1=O,1.4µM*,2.2µM*,?,23µM*,28µM*,i
Cc1nn(Cc2c(F)c(F)c(F)c(F)c2F)c(C)c1NC(=O)c1nn(C)c(C)c1Br,13%,-11%,-4%,1%,0%,i
Cc1ccc(CN2CCC(CNC(=O)Nc3ccc(Cl)cc3)C2)cc1 (stereo unspecified),13µM*,-73%,-13%,-3%,?,nt
COc1cc(OC)c(OC)cc1CN1CCOc2ccc(CN3C[C@@H](C)O[C@@H](C)C3)cc2C1,nt,nt,nt,nt,nt,i
O=C1C=C(Nc2ccc(O)cc2)C(=O)c2ccccc21,10µM*,11µM*,-15%,24%,-25%,?
COc1ccc2nc(C)cc(SCC(=O)N/N=C/c3cccc4ccccc34)c2c1,-1%,-12%,23µM*,16µM*,?,nt
COc1ccccc1N1C(=O)CC(Sc2ccccc2N)C1=O (stereo unspecified),13%,10%,10%,4%,nt,i
O=C(CSc1c2c(nc3cc(Cl)ccc13)CCCC2)NCc1ccco1,18µM*,-44%,-10%,16%,-5%,i
